# Reference: PubChem BioAssay AID1481 (The Scripps Research Institute Molecular Screening Center, 2009)
# Where “and” joins values, the source holds several entries; their conditions need not be identical. Equal entries are not always repeated. Out of some 220,000 compounds screened, about 920 (0.42%) were called active. No stated cut-off is given here; in the data, active means inhibition above about 15%; inactive means the rest. For the sample, actives were picked, then their nearest neighbours and some compounds at random. A structure can be active in one record and inactive in another.
# Biological target: Transitional endoplasmic reticulum ATPase (Homo sapiens) (UniProt P55072)
# Sequence (P55072 whole entry, looked up): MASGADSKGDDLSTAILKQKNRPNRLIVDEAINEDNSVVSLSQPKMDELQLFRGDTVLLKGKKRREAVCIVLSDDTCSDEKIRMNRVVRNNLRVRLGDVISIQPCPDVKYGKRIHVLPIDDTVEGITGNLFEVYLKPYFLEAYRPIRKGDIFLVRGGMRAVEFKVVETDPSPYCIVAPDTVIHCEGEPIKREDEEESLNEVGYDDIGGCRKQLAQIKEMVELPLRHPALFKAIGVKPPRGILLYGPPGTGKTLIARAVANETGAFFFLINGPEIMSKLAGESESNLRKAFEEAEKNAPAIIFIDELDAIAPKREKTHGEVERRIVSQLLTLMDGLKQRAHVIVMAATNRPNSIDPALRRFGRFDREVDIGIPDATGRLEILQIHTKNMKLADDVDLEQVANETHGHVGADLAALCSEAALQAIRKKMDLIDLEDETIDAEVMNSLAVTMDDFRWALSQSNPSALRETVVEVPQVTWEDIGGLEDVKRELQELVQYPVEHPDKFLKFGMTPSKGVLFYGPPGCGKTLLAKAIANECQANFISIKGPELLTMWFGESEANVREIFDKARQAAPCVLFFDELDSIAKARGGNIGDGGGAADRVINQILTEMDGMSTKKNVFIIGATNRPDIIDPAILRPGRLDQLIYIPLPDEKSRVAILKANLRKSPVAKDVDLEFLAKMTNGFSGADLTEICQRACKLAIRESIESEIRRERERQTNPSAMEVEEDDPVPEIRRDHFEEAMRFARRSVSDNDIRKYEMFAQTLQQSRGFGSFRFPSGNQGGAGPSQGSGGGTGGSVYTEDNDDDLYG
# Experiment: p97 ATP hydrolysis blockers – biochemical, primary screen (AID 1481);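 further: 0% = DMSO vehicle and 100% = wells lacking enzyme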
# Conditions: recombinant p97 ATPase, Kinase-Glo ATP luminescence, 3 h; at 8 µM; stronger effect = higher value
row,SMILES,inhibition
1,O=C(CN1CCCCC1)Nc1ccccc1Cl,-2.65% (inactive)
2,Cn1c(N)cc(-c2ccc(F)cc2)c(C#N)c1=O,-2.35% (inactive)
3,C=CCNC(=O)CSc1nc2scc(-c3ccco3)c2c(=O)n1CC=C,6.86% (inactive)
4,O=C(C1=C(O)C(=O)N(CCOCCO)C1c1ccccn1)c1cccs1 (stereo not drawn),2.8% (inactive)
5,COc1ccc(/C=N/N=C2/C(=O)Nc3ccccc32)cc1O,-3.95% (inactive)
6,C=CCNC(=S)NNC(=O)c1cc(Cl)ccc1OC,2.04% (inactive)
7,Cc1nc2cccnc2nc1C,5.4% (inactive)
8,CCN1C(=O)/C(=C2/Sc3ccccc3N2CCCS(=O)(=O)O)SC1=S,16.4% (active) and -0.77% (inactive)
9,C/C(=N/NC(=S)Nc1ccccc1)c1ccc2c(c1)OCO2,2.26% (inactive)
10,Cc1cc(C)n2nc(C(=O)NC(C)(C)C)nc2n1,-8.48% (inactive)
11,CCOc1c(CNCc2ccc(C(=O)O)cc2)cccc1OC,3.61% (inactive)
12,O=C(CCc1ccccc1)Nc1nn[nH]n1,-3.71% (inactive)
13,O=[N+]([O-])c1cc(Cl)cc(/C=N/NC(=S)Nc2cc(S(=O)(=O)N3CCOCC3)ccc2Cl)c1O,14.6% (active)
14,CC(=O)c1cc(C#N)c(N2CCCCC2)nc1C,-1.2% (inactive)
15,N#Cc1c(-c2ccc(F)cc2)nc(-c2ccccc2)[nH]c1=O,1.67% (inactive)
16,Cc1cc(C(=O)NNC(=O)c2cccc(S(=O)(=O)N3CCOCC3)c2)c2ccccc2n1,-3.18% (inactive)
17,CCc1nc2sc3c(Cl)ncnc3c2c2c1CCCC2,6.87% (inactive)
18,C/C(CCc1ccccc1)=N\NC(=O)c1ccc(CN2CCOCC2)cc1,6.17% (inactive)
19,Nc1nnnn1/N=C/c1cc([N+](=O)[O-])ccc1O,1.03% (inactive)
20,CN(C)c1ccc(NC(=O)CSc2n[nH]c(-c3ccco3)n2)cc1,-3.13% (inactive)

row,SMILES,inhibition
1,COC(=O)c1scc(C)c1NC(=O)CSc1ccc(Cl)cc1,-1.74% (inactive)
2,Cn1c(=NC(=O)c2ccc3c(c2)OCCO3)sc2cc(S(C)(=O)=O)ccc21,-0.6% (inactive)
3,COc1ccccc1N1CCN(C(=O)C(=O)N/N=C/c2ccccc2F)CC1,0.1% (inactive)
4,O=C(Nc1ccccc1Cl)c1ccc2nsnc2c1,2.33% (inactive)
5,Cc1ccc(C(C[N+](=O)[O-])c2c(C)cc3ccccn23)cc1 (stereo not drawn),-4.06% (inactive)
6,CN(C)c1ccc(/C=C/C(=O)c2ccc(C(C)(C)C)cc2)cc1[N+](=O)[O-],3.04% (inactive)
7,Cn1c(=O)c2c(-c3cccc(Br)c3)c(C#N)c(N)nc2n(C)c1=O,0.09% (inactive)
8,CC(=O)Nc1ccc(CC#N)cc1,3.27% (inactive)
9,COc1cc(C(F)(F)F)c(C(=O)N(C)c2ccc(Cl)cc2)cn1,-1.66% (inactive)
10,CC1CCCN(C(C(=O)Nc2ccc(C(C)C)cc2)c2ccc3c(c2)OCO3)C1 (stereo not drawn),15.3% (active)
11,O=C(CCCn1c(=O)[nH]c2cc(Cl)ccc2c1=O)NCCN1CCN(c2ccccc2)CC1,1.79% (inactive)
12,Cc1ccc(C(=O)N/C(=C/c2cccs2)C(=O)N2CCCCC2)cc1,1.51% (inactive)
13,CC(C)(C)c1cnnn1-c1ccc([N+](=O)[O-])cc1,4.98% (inactive)
14,COc1ccc(Cl)cc1C(=O)NNC(=O)c1nc2nc(C)cc(C)n2n1,23.2% (active)
15,CC(=O)N1CCc2cc(Br)cc(S(=O)(=O)CCC(=O)Nc3c(C)n(C)n(-c4ccccc4)c3=O)c21,16.1% (active)
16,COc1ccc(C(=O)O/N=C(\N)Cc2ccc(Cl)cc2Cl)cc1OC,-0.33% (inactive)
17,Cc1ccc2c(c1)NCC(C(=O)NC1CCC(C)CC1)O2 (stereo not drawn),18.4% (active)
18,O=C(CN1CCN(c2ccc(O)cc2)CC1)Nc1cc(S(=O)(=O)N2CCOCC2)ccc1Cl,6.43% (inactive)
19,Cc1ccc(NC2(C#N)C(=O)Nc3ccccc32)cc1 (stereo not drawn),2.18% (inactive)
20,COc1cc(/C=C2/C(=O)NN(c3ccc(F)cc3)C2=O)cc([N+](=O)[O-])c1O,6.04% (inactive)

row,SMILES,inhibition
1,CCC1CCCCN1S(=O)(=O)Cc1ccccc1Cl (stereo not drawn),2.1% (inactive)
2,O=C(/C=C/Nc1ccc(S(=O)(=O)Nc2cnc3ccccc3n2)cc1)c1cccnc1,1.02% (inactive)
3,O=C(Nc1cccc(F)c1)c1coc(=O)c(Br)c1,-1.08% (inactive)
4,CN1CCN(/N=C2/C(=O)Nc3ccc([N+](=O)[O-])cc32)CC1,-0.51% (inactive)
5,Fc1ccccc1/C=C1\CCCC2=C1Nc1ncnn1C2c1ccccc1F (stereo not drawn),3.82% (inactive)
6,CCOC(=O)N1CCC(c2cc(=O)n(-c3ccccc3)[nH]2)CC1,23% (active)
7,O=C(/C=C/c1ccc(Cl)c([N+](=O)[O-])c1)c1ccc(O)cc1,19.3% (active)
8,O=C(Nc1ccc2c(c1)OCCO2)C(c1ccc(F)cc1)N1CCCCC1 (stereo not drawn),-0.16% (inactive)
9,CC1(C)CC(N2CCN(C(c3ccccc3)c3ccccc3)CC2)=CC(=[N+]2CCCCC2)C1,-4.13% (inactive)
10,Cc1cc(C)c(C#N)c(N2CCC(C(N)=O)CC2)n1,3.21% (inactive)
11,Cc1cc(C)c2cc(CN(Cc3nnnn3Cc3ccc(F)cc3)C3CCCC3)c(=O)[nH]c2c1,28.6% (active)
12,CCOc1c(Br)cc(/C=C2\C(=O)N(CCC#N)N=C2C)cc1OC,26.9% (active)
13,Cc1cc2nc3c(=O)n(Cc4ccccc4)c(=O)[nH]c3nc2cc1N,8% (inactive)
14,O=C(N/N=C/c1ccccc1O)/C(=C/c1ccccc1)CCO,2.01% (inactive)
15,Oc1ccc(N=Cc2c(O)ccc3ccccc23)cc1,9.71% (inactive)
16,COc1cc(C(=O)Nn2c(O)c(C3=c4ccccc4=NC3=O)sc2=S)ccc1O,4.86% (inactive)
17,S=c1[nH]nc(-c2ccc(Cl)cc2)n1CC1CCCO1 (stereo not drawn),-0.03% (inactive)
18,Cn1c(SCC(=O)C(C)(C)C)nnc1-c1ccccn1,-4.36% (inactive)
